Measurements taken from PubChem BioAssay (NCI).
Compounds without any hit were thinned out: in the full panel of roughly 79,000, 15% have a hit. Activity calls are given as the source filed them. Cut-off read from the data, not from the text of the source: active = growth inhibition above about 70%; inactive = the rest.

Columns and labels:
[1] = NCI Yeast Anticancer Drug Screen. Data for the rad50 strain (AID 155);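 note: 0% = growth of vehicle-only cultures of the same strain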; conditions: S. cerevisiae rad50 strain growth inhibition; at 50.0 µM; hits give high values
Procedure, shortened: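 Relative growth inhibition (compound vs vehicle) was measured in yeast with a defined repair-gene alteration.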

[2] = NCI Yeast Anticancer Drug Screen. Data for the mec2-1 strain (AID 157); conditions: S. cerevisiae mec2-1 strain, at 50.0 µM, hits give high values
Procedure, shortened: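 Compounds were applied to mec2-1 yeast cells. Their growth was then compared with that of vehicle-treated cultures to give growth inhibition.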

[3] = NCI Yeast Anticancer Drug Screen. Data for the sgs1 mgt1 strain (AID 161);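 note: 0% = growth of cultures given vehicle only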; conditions: S. cerevisiae sgs1 mgt1 strain, at 50.0 µM, hits give high values
Procedure, shortened: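 Yeast cells carrying a defined DNA-repair defect were exposed to test compounds. Growth inhibition was measured relative to vehicle-treated controls.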

[4] = NCI Yeast Anticancer Drug Screen. Data for the cln2 rad14 strain (AID 165);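 note: 0% = growth equal to vehicle treated cultures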; conditions: S. cerevisiae cln2 rad14 strain, at 50.0 µM, hits give high values
Procedure, shortened: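 Strain: cln2 rad14 yeast, altered in cell cycle control and DNA damage repair. Read-out: growth inhibition vs vehicle.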

[5] = NCI Yeast Anticancer Drug Screen. Data for the bub3 strain (AID 167); conditions: S. cerevisiae bub3 mutant strain, at 50.0 µM, hits give high values
Procedure, shortened: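 Screening used yeast with an engineered genetic alteration affecting cell cycle control. Compound-exposed cultures were compared with vehicle cultures, and reduced growth was taken as inhibition.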

[6] = NCI Yeast Anticancer Drug Screen. Data for the mlh1 rad18 strain (AID 175); conditions: S. cerevisiae mlh1 rad18 strain growth inhibition; at 50.0 µM; hits give high values
Procedure, shortened: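 A repair-deficient yeast strain is exposed to test compound, and growth is scored relative to vehicle-treated controls.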

Measured: growth inhibition

CC1OCOC(CO)C(O)C1O (stereo not drawn)
inactive: [1] -18.5% | [2] 1.55% | [3] 17.5% | [4] -32% | [5] -3% | [6] -5.8%

O=C1NC(=O)C(=CN2C(=O)/C(=C/c3ccc([N+](=O)[O-])cc3)SC2=S)C(=O)N1
inactive: [1] -0.4% | [2] 33.2% | [3] 40.6% | [4] 20.4% | [5] 20.6% | [6] 21.9%

COc1ccc(NC(=O)Nc2cc(C(F)(F)F)ccc2Cl)cc1
inactive: [1] 14.6% | [2] 16.6% | [3] 5.9% | [4] -26.1% | [5] 2.5% | [6] -9.65%

O=C1Cn2c(c3c(nc2=O)CCCC3)N1
inactive: [1] -31.1% | [2] -7.3% | [3] -10.3% | [4] -13.7% | [5] -7.95% | [6] 2.1%

CC(=O)OCC1COC(C2CC=CCC2C)O1 (stereo not drawn)
inactive: [1] -1.9% | [2] -8.9% | [3] -8.35% | [4] 4.05% | [5] 13.6% | [6] -7.6%

C=C1CC[C@H]2C(C)=CC[C@@H]3[C@H](OC(=O)[C@H]3CN(C)C)[C@@H]12
inactive: [1] 8.05% | [2] -4.45% | [3] 1.5% | [4] 32.7% | [5] 26.4% | [6] 16.2%

CCCCCCCOC(=O)C(CC)CC
inactive: [1] 6.8% | [2] -6.45% | [3] 5.45% | [4] 2.85% | [5] 2.65% | [6] 6.45%

C[C@]12C(=O)C=CCC1=CC[C@@H]1[C@@H]2[C@H]2CC3(O)C(=O)O[C@@]4(C)[C@H]5C[C@@]6(C)[C@@H]7[C@@]2(O)[C@]1(OC[C@H]6C(=O)O5)O[C@]734 (stereo partly drawn)
inactive: [1] 9.6% | [2] 16.3% | [3] -9.3% | [4] 1% | [5] -22.4% | [6] -55%

CCCCCCCC(=O)NN
inactive: [1] -20.9% | [2] -27.6% | [3] -12.9% | [4] -4.7% | [5] -11.9% | [6] 10.3%

O=S(=O)(OCCCCCCCCCCOS(=O)(=O)c1ccc(Cl)cc1)c1ccc(Cl)cc1
inactive: [1] -7.6% | [2] -3.6% | [3] -3.6% | [4] 8.6% | [5] -5.3% | [6] -4.55%

Cc1c(C(=O)CC(=O)C(=O)Nc2ccccc2C(F)(F)F)[n+](=O)c2ccccc2n1[O-]
inactive: [1] 5.4% | [2] 8.05% | [3] -9.4% | [4] 16.9% | [5] 3.55% | [6] -6.45%

CO[C@@]12C[C@@H](C)C3=CCC(C)=C3CC1=C(C)C(=O)O2
inactive: [1] 8.9% | [2] -4.05% | [3] 16.6% | [4] 2.9% | [5] 26.4% | [6] -68.3%

CN(C)c1ccc(CC2Cc3ccccc3C2O)cc1 (stereo not drawn)
inactive: [1] 6.75% | [2] -6.55% | [3] 10.2% | [4] -11.7% | [5] 12.3% | [6] 5.9%

CCOC(=O)C(Cc1ccc([N+](=O)[O-])cc1)NC(=O)CC1c2ccccc2-c2ccccc21 (stereo not drawn)
inactive: [1] -10.1% | [2] 1.05% | [3] 3.4% | [4] -35% | [5] -9.9% | [6] -8.95%

CCC(C#N)NC1CCN(Cc2ccccc2)CC1 (stereo not drawn)
inactive: [1] 1.3% | [2] -23.1% | [3] -2.05% | [4] 6.1% | [5] -7.75% | [6] 5.85%

Cc1cc(=O)c2c(C)nn(-c3ccccc3)c2[nH]1
inactive: [1] -16.3% | [2] -36.2% | [3] 10.3% | [4] -9.15% | [5] 2.4% | [6] -1.85%

CN(C)CC(c1ccccc1)C(O)(c1ccccc1)c1ccccc1 (stereo not drawn)
inactive: [1] -5.65% | [2] -2.75% | [3] -1% | [4] -45.9% | [5] -18% | [6] 3.05%

CCc1cccc(C)c1NC(=O)C(=O)CC(=O)CCCO
inactive: [1] -37.6% | [2] 21.7% | [3] 27.6% | [4] -27.9% | [5] 0.05% | [6] 25.4%

O=C(NC1CCCCC1)NC12CC3CC(CC(F)(C3)C1)C2
inactive: [1] -9.9% | [2] -12.8% | [3] -7.55% | [4] 5.65% | [5] -12.1% | [6] 6.7%

CN(C)c1ccc(/C=C2\CCOC2=O)cc1
inactive: [1] 38.1% | [2] 11.8% | [3] 14.3% | [4] 4.6% | [5] 2.95% | [6] 8.6%

COC1=CC(=O)[C@H]2[C@H](C)C(c3ccccc3)[C@@]2(C)C1=O (stereo partly drawn)
inactive: [1] -21.5% | [2] -1.5% | [3] -16.6% | [4] 2.1% | [5] -0.05% | [6] -20.2%

CCN(CC)c1ccc2cc(C(=O)Nc3nc(C45CC6CC(CC(C6)C4)C5)cs3)c(=O)oc2c1
inactive: [1] -17.4% | [2] -25.9% | [3] -16.9% | [4] -17.6% | [5] -13.9% | [6] -16.1%

CN(C)c1nc(-c2ccccc2)c(Cc2ccccc2)c(=O)o1
inactive: [1] -1.9% | [2] -4.15% | [3] 20.5% | [4] -4.25% | [5] 7.25% | [6] 7.8%

COC1OC(CO)C(O)C(OCc2ccccc2)C1OCc1ccccc1 (stereo not drawn)
inactive: [1] -4.35% | [2] 0.5% | [3] -5.35% | [4] -10.3% | [5] -7.4% | [6] -19.3%

Cc1ccc(C)n1-c1ccc(OCC(N)=O)cc1
inactive: [1] 16.3% | [2] 16.1% | [3] 12.7% | [4] -15.7% | [5] 12.6% | [6] 13.9%

OC1[C@H](O)CN(OCc2ccccc2)C[C@@H]1O (stereo partly drawn)
inactive: [1] -13.9% | [2] -2.4% | [3] -15.1% | [4] -20.4% | [5] 7.85% | [6] -18.4%

CC(C)C1SCC(=O)N1c1nncs1 (stereo not drawn)
inactive: [1] -2.55% | [2] 22.4% | [3] 9.15% | [4] -27.8% | [5] -0.9% | [6] 5%

O=c1ccc(-c2ccccc2)n[nH]1
inactive: [1] -25.4% | [2] -0.2% | [3] -28.3% | [4] 5% | [5] -25.8% | [6] -23.9%

O=C1C(OC(=O)c2ccccc2)=C(OC(=O)c2ccccc2)C(=O)C(OC(=O)c2ccccc2)=C1OC(=O)c1ccccc1
inactive: [1] -7.15% | [2] -1.25% | [3] 13.8% | [4] -22.8% | [5] 2.85% | [6] 2.75%

CCN(CC)CCOCC1CCCN2CCCCC12 (stereo not drawn)
inactive: [1] -9.5% | [2] -9.8% | [3] -1.75% | [4] 5.75% | [5] 16.1% | [6] -50.1%

CCC1(N=[N+]=[N-])C(=O)c2ccccc2N(c2ccccc2)C1=O (stereo not drawn)
inactive: [1] -13.3% | [2] -13% | [3] -18.9% | [4] 2.75% | [5] -0.95% | [6] -19.4%

C=C(C)CNCCN
inactive: [1] 36.1% | [2] 22.1% | [3] 6.2% | [4] -0.6% | [5] 26.6% | [6] 16.3%

Cc1cccc(NC(=O)Oc2ccc(Nc3ccccc3)cc2)c1
inactive: [1] 6.6% | [2] 38.5% | [3] 40.2% | [4] 12.3% | [5] 62% | [6] 50.4%

CCN(C(=O)/C=C/c1ccccc1)C1CCCCC1
inactive: [1] 17.2% | [2] 27.9% | [3] 53.2% | [4] 47.2% | [5] 35.5% | [6] 48.5%

O=C(NO)c1ccc(O)c(O)c1
inactive: [1] 2.1% | [2] 14.4% | [3] 5.55% | [4] -8.25% | [5] -8.45% | [6] -39%

O=NNc1nc2ncccc2cc1-c1ccccc1Cl
inactive: [1] -7.8% | [2] -6.05% | [3] -5.9% | [4] 9.75% | [5] -22.2% | [6] -8.2%

CC1(C)[C@H](C(=O)O)N2C(=O)[C@@H](NC(=O)C(c3ccccc3)c3ccccc3)[C@H]2S1=O (stereo partly drawn)
inactive: [1] -53.5% | [2] -8.25% | [3] -10.4% | [4] 3.65% | [5] -3.9% | [6] 4.85%

N#Cc1c[nH]c2cccc([N+](=O)[O-])c12 (tested in a mixture with another compound)
inactive: [1] 7.95% | [2] -10.9% | [3] 7.8% | [4] 17.9% | [5] 13.4% | [6] -2.8%
